Measured values from PubChem BioAssay AID652154 (Broad Institute, 2013).
Screen size: about 360,000 compounds; about 4,200 (1.2%) were called active.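 How the source made its calls: active means mean replicate inhibition at least 60% with every replicate also reaching 60%; inconclusive means only one of the two criteria is met; inactive means mean below 60% and not all replicates reaching 60%.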 Many of the other results were omitted from the sample, so actives are more common in it than they were.

Test: PAX8 transcriptional activity inhibition in RMG-I – RMG-I cells, luciferase, single concentration, primary screen (AID 652154);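 further: luciferase light reporting Pax8 driven TPO promoter activity; plate controls were median of neutral control wells for no effect and mitoxantrone controls for full effect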
Conditions: RMG-I TPO-luciferase reporter, SteadyGlo, 24 h; at 12.6 µM; stronger effect = higher value
For `O=C(OCC(=O)N1CCN(C(=O)c2ccco2)CC1)c1c(Cl)cccc1Cl`, the inhibition was -6.1% (inactive). In the case of `Cn1cnc(S(=O)(=O)N2C[C@@H](O)COC[C@@H]3O[C@H](CC(=O)NCc4ccc(F)cc4)CC[C@H]32)c1`, the inhibition is reported as -3.38% (inactive). For `O=C(C[C@H]1C=C[C@H](NC(=O)Nc2ccccc2F)[C@@H](CO)O1)NCc1ccc(Cl)cc1`, the inhibition was -8.13% (inactive). For `O=C(N/N=C\c1cccc(Br)c1)c1ccccc1-n1cccc1`, the inhibition was 24.9% (inactive). With `Cc1cc2occ(CC(=O)NNC(=O)c3ccccc3F)c2cc1C` the inhibition was -1.24% (inactive). For `COc1ccc(NC(=O)N(C)C[C@H]2OCCCC[C@H](C)Oc3ccc(NS(=O)(=O)c4ccc(Cl)cc4)cc3C(=O)N([C@@H](C)CO)C[C@H]2C)cc1`, the inhibition was -13.3% (inactive). With `CCCCc1c(-c2ccc(Cl)cc2)ncn1CCc1ccccc1OC` the inhibition was 33.1% (inactive). In the case of `COCC(=O)Nc1ccc2c(c1)C(=O)N(C)C[C@@H](OC)[C@@H](C)CN(C(=O)Cc1ccccn1)[C@@H](C)CO2`, the inhibition is reported as -15.1% (inactive). For `C[C@H]1CN([C@@H](C)CO)C(=O)Cc2cc(NS(=O)(=O)c3ccc(F)cc3)ccc2O[C@H]1CN(C)Cc1ccc(C(F)(F)F)cc1`, the inhibition was -55.2% (inactive). With `C[C@H]1CN([C@@H](C)CO)C(=O)Cc2cc(NC(=O)Nc3ccc(F)cc3)ccc2O[C@H]1CN(C)C(=O)Nc1ccc(C(F)(F)F)cc1` the inhibition was 59.7% (inactive). With `CCCCCCCCN1C(=O)[C@@H](CC(=O)NCc2ccccc2)C[C@@]2(C(=O)OC)C1=C[C@H](C(C)(C)C)O[C@@H]2C` the inhibition was 19.6% (inactive). In the case of `C[C@@H]1CN([C@H](C)CO)S(=O)(=O)c2ccc(C#CC3CCCCC3)cc2O[C@H]1CN(C)C(=O)Cc1ccncc1`, the inhibition is reported as 0.108% (inactive). For `C[C@H]1CN([C@@H](C)CO)C(=O)c2cccc(NC(=O)Nc3ccc(C(F)(F)F)cc3)c2O[C@H]1CN(C)C(=O)NC1CCCCC1`, the inhibition was 92.2% (active). With `Cc1ccccc1-c1n[nH]c(=S)n1/N=C/c1ccc(-c2ccccc2Br)o1` the inhibition was -5.71% (inactive). For `C=CCn1c(C)cc(C2=NNC(=NCC)SC2)c1C`, the inhibition was 107% (active). With `C[C@@H]1CCCCO[C@H](CN(C)CC2CCCCC2)[C@H](C)CN([C@H](C)CO)C(=O)c2cc(NC(=O)Nc3ccc(F)cc3)ccc2O1` the inhibition was 69.8% (active). In the case of `CC(C)NC(=O)Nc1ccc2c(c1)C(=O)N([C@@H](C)CO)C[C@H](C)[C@H](CN(C)C(=O)c1ccccc1)OCCCC[C@@H](C)O2`, the inhibition is reported as 3.59% (inactive). For `OC[C@@H]1CN(Cc2cccs2)C[C@H](n2cnc3c(NC4CCCC4)ncnc32)O1`, the inhibition was -6.69% (inactive). With `C/C=C/c1cnc2c(c1)C(=O)N([C@@H](C)CO)C[C@@H](C)[C@@H](CN(C)C(=O)C1CCOCC1)O2` the inhibition was -0.814% (inactive). For `C[C@H](CO)N1C[C@H](C)[C@@H](CN(C)S(=O)(=O)c2ccc(F)cc2)Oc2ccc(NC(=O)CCCCCC(=O)Nc3ccccc3N)cc2CC1=O`, the inhibition was 26.9% (inactive). With `Cc1cccc(S(=O)(=O)N2C[C@H]3[C@@H](c4ccccc42)[C@H](CO)N3Cc2ccc3c(c2)OCO3)c1` the inhibition was 32% (inactive). For `O=S(=O)(c1ccc(F)cc1)N1CCCCN2[C@H](C1)[C@H](c1ccc(C3=CCCCC3)cc1)[C@@H]2CO`, the inhibition was 16.3% (inactive). For `COc1ccccc1-n1c(SCC(=O)Nc2cccc(C(=O)O)c2)nnc1-c1ccccc1O`, the inhibition was 19% (inactive). In the case of `CC(C)C#Cc1ccc2c(c1)O[C@@H](CN(C)C(=O)Nc1ccccc1)[C@H](C)CN([C@H](C)CO)S2(=O)=O`, the inhibition is reported as 15.8% (inactive). In the case of `O=C(CCl)Nc1ccc(Sc2ccc(NC(=O)CCl)cc2)cc1`, the inhibition is reported as 87.7% (active). In the case of `CCOc1ccc(C(CC(=O)O)n2cnnn2)cc1OC` (stereo not given), the inhibition is reported as 7.25% (inactive). In the case of `CN1C[C@@H]2[C@H](c3ccccc31)[C@H](CO)N2C(=O)Nc1ccc(F)cc1`, the inhibition is reported as -2.1% (inactive). For `CN1c2ccc(Br)cc2[C@H]2[C@H](CCN2S(=O)(=O)c2ccccc2)[C@@H]1CO`, the inhibition was 0.611% (inactive). For `C[C@H](CO)N1C[C@H](C)[C@@H](CN(C)S(=O)(=O)c2cn(C)cn2)Oc2ccc(NS(=O)(=O)c3cn(C)cn3)cc2C1=O`, the inhibition was -10.4% (inactive). For `CCCN1C[C@@H](C)[C@@H](OC)CN(C)C(=O)c2ccc(NC(=O)c3ccc(F)cc3)cc2OC[C@@H]1C`, the inhibition was -1.32% (inactive). In the case of `COc1ccc2[nH]c3c(C)c4cc[n+](C)cc4c(C)c3c2c1`, the inhibition is reported as 70.3% (active). With `O=C(C[C@@H]1CC[C@H]2[C@@H](COC[C@@H](O)CN2S(=O)(=O)c2cccc(Cl)c2)O1)N1CCCCC1` the inhibition was -3.53% (inactive). In the case of `O=C(NC1CCC1)[C@@H]1[C@@H](CO)[C@@H]2Cn3c(ccc(/C=C/c4ccccc4)c3=O)[C@@H]2N1Cc1ccncc1`, the inhibition is reported as 7.46% (inactive). With `Cc1cc(-c2n[nH]c(=S)n2/N=C/C(Br)=C/c2ccccc2)n[nH]1` the inhibition was 94% (active). For `COc1ccccc1-c1ccc([C@H]2[C@H](CO)N(C(=O)C3CC3)C23CN(C(C)=O)C3)cc1`, the inhibition was 1.61% (inactive). With `CCCC#Cc1ccc2c(c1)O[C@@H](CN(C)S(=O)(=O)c1cccc(OC)c1)[C@H](C)CN([C@@H](C)CO)S2(=O)=O` the inhibition was 60.4% (active). In the case of `COc1ccc(S(=O)(=O)N(C)C[C@@H]2OCCCC[C@@H](C)Oc3ccc(NS(=O)(=O)c4ccccc4)cc3C(=O)N([C@@H](C)CO)C[C@H]2C)cc1`, the inhibition is reported as 19.7% (inactive). With `Cc1cccc(-c2ccc([C@@H]3[C@H]4CN(C(=O)c5ccccc5)CC(=O)N4[C@H]3CO)cc2)c1` the inhibition was 23.1% (inactive). With `O=C(CCS(=O)(=O)c1ccccc1)Nc1nc2c(s1)CCCC2` the inhibition was 51.3% (inactive). In the case of `COc1ccc(S(=O)(=O)Nc2ccc3c(c2)C(=O)N([C@@H](C)CO)C[C@H](C)[C@H](CN(C)Cc2ccc(C(F)(F)F)cc2)OCCCC[C@@H](C)O3)cc1`, the inhibition is reported as 94.8% (active). In the case of `CCCNC(=O)c1c(Cl)cnn1-c1ccc(C)cc1`, the inhibition is reported as -169% (inactive). For `CCCNC(=O)Nc1ccc2c(c1)C(=O)N(C)[C@H]1CC[C@H](CC(=O)NC3CCC3)O[C@H]1CO2`, the inhibition was -6.66% (inactive). For `C[C@@H]1CCCCO[C@H](CN(C)C(=O)NC2CCCCC2)[C@H](C)CN([C@H](C)CO)C(=O)c2cc(NC(=O)Nc3ccc(F)cc3)ccc2O1`, the inhibition was 70.7% (active). For `COc1ccccc1C#Cc1ccc2c(c1)O[C@H](CN(C)Cc1cccnc1)[C@@H](C)CN([C@H](C)CO)S2(=O)=O`, the inhibition was 70% (active). In the case of `Cc1ccc(S(=O)(=O)N(C)C[C@@H]2Oc3c(NC(=O)c4ccncc4)cccc3C(=O)N([C@@H](C)CO)C[C@@H]2C)cc1`, the inhibition is reported as 1.41% (inactive). In the case of `C[C@H]1CCCCO[C@@H](CN(C)C(=O)NC2CCCCC2)[C@@H](C)CN([C@@H](C)CO)C(=O)c2cc(NS(=O)(=O)c3ccc(Cl)cc3)ccc2O1`, the inhibition is reported as 32.2% (inactive). For `C[C@@H]1CN([C@H](C)CO)C(=O)c2cc(NC(=O)Nc3ccc(F)cc3)ccc2O[C@@H](C)CCCCO[C@@H]1CN(C)CC1CCCCC1`, the inhibition was 17% (inactive). For `O=C(c1ccncc1)N1CCCCN2[C@H](CO)[C@@H](c3ccc(C#Cc4ccccn4)cc3)[C@H]2C1`, the inhibition was 5.08% (inactive). For `Cc1ccc(S(=O)(=O)Nc2ccc3c(c2)C(=O)N([C@@H](C)CO)C[C@@H](C)[C@H](CN(C)Cc2ccc4c(c2)OCO4)OCCCC[C@@H](C)O3)cc1`, the inhibition was -3.85% (inactive). For `Cc1ccc(OCC(=O)Nc2ccc(N3CCN(C(=O)c4ccco4)CC3)cc2)c(C)c1`, the inhibition was 7.91% (inactive). With `Cn1c(CC(=O)NNC(=O)c2ccccc2F)nc2ccccc21` the inhibition was 74.1% (active). In the case of `N#C[C@@H]1[C@@H](c2ccc(C3=CCCC3)cc2)[C@@H](CO)N1C(=O)C1CCCC1`, the inhibition is reported as 3.84% (inactive). For `Cc1ccc(/C=N/NC(=O)CSc2nc3ccccc3o2)cc1`, the inhibition was -83% (inactive). In the case of `OC[C@@H]1[C@@H](c2ccc(-c3ccccc3F)cc2)[C@@H]2CN(Cc3cncnc3)CCCCN12`, the inhibition is reported as 4.63% (inactive). With `O=C(OCC(=O)N1CCN(C(=O)c2ccco2)CC1)c1cccc(O)c1` the inhibition was -23.5% (inactive).
